FMDV inh: blocks foot and mouth disease virus. FMDV antiviral cell-based qHTS. 1.2% of 410,000 active. Potency, µM (titrated, usually from 57.9 µM), for inactives: at the top dose activity change, negative = inhibition, most hits filed as inhibitors. AID 1159524; calls by dose curve; tested in HEK293T cells; also: read-out not given here; potency is read from the fitted curve at half-maximal effect; nearly all actives have a fitted effect of over 45% in size
VACV mCherry inh: inhibitors of vaccinia virus infection (mCherry reporter signal); Vaccinia virus mCherry reporter infection, fluorescence; Potency, µM (series often up to 36.5 µM), without a hit: at the highest dose activity change, negative = inhibition, actives largely listed as inhibitors; 0.63% of 310,000 active; AID 720579; calls by dose curve; tested in A549 cells; also: potency is read from the fitted curve at half-maximal effect; nearly all actives have a fitted effect of over 35% in size
HCMV inh: blocks human cytomegalovirus replication; HFF cells, HCMV-luciferase reporter, 72 h; active compounds read low; activity change, negative = inhibition, % at 57.5 µM; 4.5% of 410,000 active; AID 1259415; in the data active = activity change below about -60%; inconclusive = no clear call, values can overlap the other calls; inactive = above about -39%
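Inhibition of viral replication was scored as loss of reporter luminescence in HFFs infected with HCMV-luciferase (MOI 1 PFU/cell) for 72 h; compounds tested at 2 doses, normalized to buffer and Salinomycin controls.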
HCV inhibitor: HCV inhibition; Huh7.5.1 HCVcc-Cre infection, luciferase reporter, 44 h; 3.4% of 340,000 active; Potency, µM (titrated, usually from 41.8 µM), inactives show at the highest dose activity change, negative = inhibition, hits mostly inhibitors; active = well fitted inhibition curve with a large enough effect; inconclusive = small, poorly fitted or top-dose-only effect, or another doubt; inactive = no such curve, though single readings can be large or run the other way; also: potency is read from the fitted curve at half-maximal effect
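A cell-based infection assay in which seeded cells (1,000 per well) receive test compound after 4 h, are inoculated with HCVcc-Cre at approximately 0.5 moi, and are incubated 44 h before luminescence detection.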
VACV Venus inh: vaccinia inhibition (Venus reporter) | Vaccinia virus Venus reporter expression, fluorescence | Potency, µM (series often up to 36.5 µM), without a hit: top-dose activity change, negative = inhibition, actives largely listed as inhibitors | 0.46% of 330,000 active | AID 720580; calls by dose curve; tested in A549 cells; also: potency is read from the fitted curve at half-maximal effect; nearly all actives have a fitted effect of over 30% in size
* = called active by the depositor; i = inactive; ? = inconclusive; / = no result shown; ! = a repeat was not active; [ ] = remark or other dose. In the library only some 7.3% were active in any assay of this set; here they are far more common. % is scaled to controls: 0 for no effect and ±100 for the full control effect.

SMILES	FMDV inh	VACV mCherry inh	HCMV inh	HCV inhibitor	VACV Venus inh
CCOC(=O)/C=C/[C@H](CC(C)C)NC(=O)C(F)(F)F	/	/	-19	/	/
CC(C)CCC(O)(c1ccccc1)C(CN1CCOCC1)c1ccccc1 (stereo unspecified)	?	-9%	-67*	?	-16%
Cc1cc(-c2ccccc2)nc(N/N=C/c2ccc([N+](=O)[O-])cc2)n1	-14%	-18%	-29	10µM*	-25%
COc1ccc(-c2noc(C3CCCN(C(=O)c4ccc(F)cc4)C3)n2)cc1 (stereo unspecified)	-10%	-3%	-27	?	-3%
O=C(Cn1cnc2c(OCc3ccccc3)ncnc21)NCCCN1CCCC1=O	-16%	-13%	16	0.56µM*	5%
O=C(NCc1nc(-c2ccc(C(F)(F)F)cc2)no1)Nc1ccc(F)cc1F	-11%	-20%	76	-14%	-21%
CN(C)c1ccc(N/C=C/C(=O)c2ccccc2)cc1	10µM*	/	0	-19%	/
CC(=O)N(C(C)=O)n1c(C)nc2sc3c(c2c1=O)CCCC3	-8%	i	?	5%	-11%
COc1ccccc1N(C)S(=O)(=O)c1ccc(C(=O)Nc2ccncc2)cc1	32µM*	i	?	?	-18%
COCCCNc1nnc(Cc2ccccc2)c2ccccc12	6%	-6%	-27	-27%	-20%
Cc1ccsc1/C=N/Nc1cccc(C(=O)O)c1	4.5µM*	-18%	121	24%	-5%
C[N+](C)(C)CCC(=O)N1C/C(=C/c2ccccc2)C(=O)/C(=C\c2ccccc2)C1	?	?	-67*	?	?
CCC(CO)Oc1cc(NCc2ccc(OC)cc2)c2ncn(C(C)C)c2c1 (stereo unspecified)	4%	-22%	16	?	-18%
COc1cccc(NC(=O)C(=O)NCCc2csc(-c3ccc(C(F)(F)F)cc3)n2)c1	0%	-12%	39	/	-12%
Cc1ccc2occ(CC(=O)Nc3ccc(Cl)c(C(F)(F)F)c3)c2c1	-4%	?	-78*	/	?
COc1ccc(Nc2cc3c(cn2)cc(-c2cccnc2)n3C)cn1	/	/	-18	/	/
NC(=O)CSc1nc(-c2ccccc2)nc2ccccc12	0%	/	-9	?	/
Cn1nnnc1Sc1ncnc2scc(-c3ccc4c(c3)OCO4)c12	0%	/	-86*	/	/
OCCNCc1c(OCc2ccc(Cl)cc2)ccc2ccccc12	-21%	-37%	-79*	11µM*	-19%
CCCN(CCC)CCCNC(=S)Nc1ccc2nc(N3CCCC3)cc(C)c2c1	-13%	/	-81*	10µM*	/
COc1cc(NC(=O)c2cc(Cl)nnc2Cl)cc(OC)c1OC	-11%	/	1	-3%	/
COc1ccc(C(=O)N/N=C(\C)c2ccccn2)cc1OC	?	2.2µM*	-112*	?	?
COc1cccc(CNC(=O)c2c(C)nn(-c3cccc(C)c3)c2-n2cccc2)c1	-21%	-9%	?	/	-18%
CCCn1cc(S(=O)(=O)c2cccc(Cl)c2)c(=O)c2cc(F)c(N3CCCC3)cc21	28%	-9%	-34	/	-22%
O=C(c1cc(-c2ccco2)on1)N1CCN(C(c2ccccc2)c2ccccc2)CC1	?	/	-104*	2.5µM*	/
SMILES	FMDV inh	VACV mCherry inh	HCMV inh	HCV inhibitor	VACV Venus inh
COc1ccc(NC(=O)c2ccc(S(=O)(=O)N(C)c3ccccc3)cc2)cc1S(=O)(=O)N1CCOCC1	16µM*	?	?	/	?
O=c1c(O)cc(C2Oc3cc(O)cc(O)c3CC2O)cc2c(C3Oc4cc(O)cc(O)c4CC3O)cc(O)c(O)c12 (stereo unspecified)	-9%	-27%	/	/	-20%
COc1cc(/C=N/NC(=O)Nc2cccc3nsnc23)cc(OC)c1OC	?	/	-4	?	-8%
Cc1nc2ccn(Cc3cccs3)c(=O)c2cc1C(=O)NCc1ccc(Br)cc1	3%	-24%	-63*	/	-20%
CC1CCc2nc(NC(=O)c3ccco3)sc2C1 (stereo unspecified)	-90%	-11%	-78*	?	?
CCOc1ccc(N2C(=O)c3[nH]nc(-c4ccccc4)c3C2c2ccc(O)c(OC)c2)cc1 (stereo unspecified)	?	-13%	-25	/	-12%
COc1ccc(N2CCN(c3nc4ccc(C)cc4n4nnnc34)CC2)cc1	-2%	-6%	?	/	-10%
NC(=O)c1ccc(NC(=O)C2CCN(S(=O)(=O)Cc3ccccc3)CC2)cc1	-23%	0%	8	/	0%
Cc1ccc(C(=O)N/N=C/c2cccc(OC(=O)/C=C/c3ccco3)c2)cn1	5%	4%	?	4%	-5%
Cn1ncc([N+](=O)[O-])c1C(=O)Nc1cccc2ccccc12	13%	-18%	-63*	-23%	0%
O=[N+]([O-])c1ccc(/C=N/Nc2ncc(-c3ccccc3)cn2)cc1	4%	-2%	18	1%	-6%
Cc1ccc2nc(C)cc(N3CCOCC3)c2c1	-25%	/	9	10µM*	-14%
Cc1ccc(-c2cc(-c3ccccc3Cl)c(C#N)c(N)n2)o1	?	-13%	-37	?	3%
Cc1ccc(N2C(N)=C(C#N)C(c3ccsc3)C3=C2CC(C)(C)CC3=O)cc1 (stereo unspecified)	-26%	-23%[1.46 µM]	-101*	13µM*	-23%
Cc1cc(Nc2cccc(Cl)c2)nc2ccc(NC(=O)Cc3cccc(C(F)(F)F)c3)cc12	-14%	-15%	-99*	/	-19%
COc1ccccc1NC(=O)CSc1ccc(-c2ccccn2)nn1	3%	14µM*	-101*!	?	?
O=C(Nc1ccn(CCCNCc2ccccc2)c(=O)n1)OCc1ccccc1	11%	-20%	-14	0.56µM*	?
Cc1ccc(S(=O)(=O)N2CCN(C(=O)c3ccccn3)CC2)cc1	-9%	/	4	2%	/
CC(NC(c1ccccc1)c1ccccc1)C(=O)N1CCCc2ccccc21 (stereo unspecified)	?	-25%	-25	-10%	?
CN(C)c1ccc(/C=C\C=C/c2ccnc3ccccc23)cc1	/	51%	/	/	18%
CC(C)Sc1nc2c(c(=O)[nH]c(=O)n2C)n1Cc1ccc(Cl)cc1	-19%	/	8	?	-12%
Cc1ccc(CCC(=O)Nc2ncc(Cc3cccc(Cl)c3Cl)s2)o1	-21%	?	-64*	?	?

Screening data as filed in PubChem BioAssay.
